Results as given in PubChem BioAssay.
Values without a mark were called inactive.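 The calls were made as follows, unless noted: active = inhibition over a set limit, the all-compound mean plus 3 SD, in both replicate runs; inconclusive = over that limit in just one replicate run; inactive = at or under that limit in both runs.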

Test: RAM pathway blockade in budding yeast – dse1pr::URA3 reporter, 5-FOA selection, pilot screen (AID 869);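 also: 0% = DMSO wells with no growth and 100% = 10 µM 1-NA-PP1 with full growth; RAM network block rescues cells from 5-FOA so hits raise OD615 growth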
Settings: S. cerevisiae dse1pr::URA3 5-FOA growth, OD615, 2 d; at 10 µM; active compounds read high; strain carries analog-sensitive mutant Cbk1 kinase

SMILES | inhibition [%]
COC(=O)CN(c1ccccc1)S(=O)(=O)c1ccccc1 | 1.01
CCCC(c1c(C)n(C)n(-c2ccccc2)c1=O)c1c(C)n(C)n(-c2ccccc2)c1=O | 1.16
O=C(Cn1cc2c(n1)CCCCC2)NCc1ccccn1 | 3.27
CC(C)n1c(CCCO)nc2ccccc21 | 0.93
O=C(CCCCCN1C(=O)C2C3C=CC(C3)C2C1=O)Nc1nccs1 (stereo not given) | 0.215
O=C(CSc1nc(-c2ccccc2)c(-c2ccccc2)o1)N1CCOCC1 | 2.38
Cc1ccc2c(c1)c1c(n2CC(O)Cn2c(C)nc3ccccc32)C(=O)CCC1 (stereo not given) | 2.33
O=C(Cn1ncc2c(=O)oc3ccccc3c21)N1CCCN(Cc2ccccc2F)C1 | 1.55
Cc1cccc(N2CCN(S(C)(=O)=O)CC2)c1C | 0.76
CCOC(=O)c1c(NC(=O)C2CCCN2S(=O)(=O)c2cccc3nsnc23)sc(C)c1C (stereo not given) | 0.565
COc1ccc(C2N3CC4(C)CN2CC(C)(C3)C4)cc1OC (stereo not given) | 1.08
Cc1ccc(C)c(SCC(=O)OCC(=O)c2ccco2)c1 | 0.705
COc1ccc(-c2nc(CS(=O)(=O)CC(=O)Nc3ccc(Cl)cc3)c(C)o2)cc1 | 2.77
CC(=O)c1ccc(-n2nncc2C)cc1 | 0.965
CN(C)C(=O)CSc1nnc(-c2cccnc2)n1-c1ccccc1 | 1.36
CC1CN(C(=O)c2cc3ccccc3oc2=O)CC(C)O1 (stereo not given) | 0.555
COc1cccc(/C=C2\N=C(SC)SC2=O)c1OC | 3.8
COc1ccc(OC)c(N(CC(=O)O)S(=O)(=O)c2ccc(OC)c(OC)c2)c1 | 2.03
O=C(c1ccc(Br)o1)N1CCN=C1SCc1cccnc1 | 2.11
CCc1n[nH]c2c1/C(=N\O)CC(C)(C)C2 | 1.68

SMILES | inhibition [%]
CC(=O)C1C(c2ccccc2Cl)NC(=O)NC1(O)C(F)(F)F (stereo not given) | 1.93
CCC(C)NC(=O)CN(c1ccc2c(c1)OCO2)S(=O)(=O)c1c(C)n[nH]c1C (stereo not given) | 1.34
CCOCCn1c(CN(Cc2ccccc2)Cc2ccccc2)nc2c1c(=O)n(C)c(=O)n2C | 1.48
COc1ccc(CN2CCN(c3cccc(C)c3C)CC2)cc1OC | 1.5
CCCc1cc(C(=O)N(C2CCCCC2)C2CCCCC2)no1 | 1.57
CCCCNC(=O)c1cc(-c2ccc(OC)c(OC)c2)on1 | -0.37
O=C(Cn1cnc2c(nnn2-c2ccccc2)c1=O)N1CCCc2ccccc21 | 1.55
CCCCOC(=O)Nc1ccc(N2CCOCC2)cc1 | 1.28
Cc1nc(-c2ccc(S(=O)(=O)N3CCCCCC3)cc2)cs1 | 0.075
Cc1ccc(-n2c(SCC(N)=O)nc3c([nH]c4ccccc43)c2=O)cc1 | 0.24
CCOC(=O)N1CCC(NC(=O)c2ccc3snnc3c2)CC1 | 0.55
CN(CC(=O)NC1CCCc2ccccc21)S(=O)(=O)c1ccc2c(c1)c(=O)n(C)c(=O)n2C (stereo not given) | 2.24
COc1ccc(C2C(C(=O)NC(C)C)c3ccccc3C(=O)N2C)cc1OC (stereo not given) | 0.95
CCOC(=O)c1sc(NC(=O)C2CC2)nc1C | 0.595
N#CC1=C(SCC(=O)Nc2ccccc2)NC(=O)CC1c1ccc(O)cc1 (stereo not given) | 1.42
CCCCNc1cc(=O)n(C)c(=O)[nH]1 | 1.55
CC(=O)Oc1ccc(N2C(=O)C3C(C2=O)C2(C)C=CC3(C)O2)cc1 (stereo not given) | 2.16
O=C(O)CCCC(=O)Nc1ccc(Cl)c(Cl)c1 | 0.165
CC1=C(C(=O)OC(C)C)C(c2ccc(Br)s2)NC(=O)N1C (stereo not given) | 0.54
CCOC(=O)N1CCN(C(=O)c2ccc3c(c2)N(CC)CCS3)CC1 | 1.89

Test: RAM signaling pathway blockade in yeast – S. cerevisiae, Pdr1DBD-CYC8 efflux-inhibited sensitized strain, primary screen (AID 1298;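 active = RAM network inhibition above 8.4% in each of two replicates, 3 SD over the compound average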;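 also: 0% = DMSO untreated cells without growth and 100% = 10 µM 1-NA-PP1 full growth; higher means more yeast growth rescued from 5-FOA killing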)
Settings: S. cerevisiae cbk1-as DSE1-URA3 strain, 5-FOA growth OD615, 2 d; at 50 µM; active compounds read high

SMILES | RAM network inhibition [%]
COC(=O)CN(c1ccccc1)S(=O)(=O)c1ccccc1 | 0.88
CCCC(c1c(C)n(C)n(-c2ccccc2)c1=O)c1c(C)n(C)n(-c2ccccc2)c1=O | 4.48
O=C(Cn1cc2c(n1)CCCCC2)NCc1ccccn1 | 4.15
CC(C)n1c(CCCO)nc2ccccc21 | 0.19
O=C(CCCCCN1C(=O)C2C3C=CC(C3)C2C1=O)Nc1nccs1 (stereo not given) | 4.28
O=C(CSc1nc(-c2ccccc2)c(-c2ccccc2)o1)N1CCOCC1 | 4.54
Cc1ccc2c(c1)c1c(n2CC(O)Cn2c(C)nc3ccccc32)C(=O)CCC1 (stereo not given) | 7.19
O=C(Cn1ncc2c(=O)oc3ccccc3c21)N1CCCN(Cc2ccccc2F)C1 | 1.79
Cc1cccc(N2CCN(S(C)(=O)=O)CC2)c1C | 5.4
CCOC(=O)c1c(NC(=O)C2CCCN2S(=O)(=O)c2cccc3nsnc23)sc(C)c1C (stereo not given) | 7.77
COc1ccc(C2N3CC4(C)CN2CC(C)(C3)C4)cc1OC (stereo not given) | 0.83
Cc1ccc(C)c(SCC(=O)OCC(=O)c2ccco2)c1 | 2.26
COc1ccc(-c2nc(CS(=O)(=O)CC(=O)Nc3ccc(Cl)cc3)c(C)o2)cc1 | 3.02
CC(=O)c1ccc(-n2nncc2C)cc1 | 2.75
CN(C)C(=O)CSc1nnc(-c2cccnc2)n1-c1ccccc1 | 2.91
CC1CN(C(=O)c2cc3ccccc3oc2=O)CC(C)O1 (stereo not given) | 2.33
COc1cccc(/C=C2\N=C(SC)SC2=O)c1OC | 8.12
COc1ccc(OC)c(N(CC(=O)O)S(=O)(=O)c2ccc(OC)c(OC)c2)c1 | 4.23
O=C(c1ccc(Br)o1)N1CCN=C1SCc1cccnc1 | 3.23
CCc1n[nH]c2c1/C(=N\O)CC(C)(C)C2 | 1.03

SMILES | RAM network inhibition [%]
CC(=O)C1C(c2ccccc2Cl)NC(=O)NC1(O)C(F)(F)F (stereo not given) | -0.82
CCC(C)NC(=O)CN(c1ccc2c(c1)OCO2)S(=O)(=O)c1c(C)n[nH]c1C (stereo not given) | 2.93
CCOCCn1c(CN(Cc2ccccc2)Cc2ccccc2)nc2c1c(=O)n(C)c(=O)n2C | 5.44
COc1ccc(CN2CCN(c3cccc(C)c3C)CC2)cc1OC | 1.07
CCCc1cc(C(=O)N(C2CCCCC2)C2CCCCC2)no1 | 6.03
CCCCNC(=O)c1cc(-c2ccc(OC)c(OC)c2)on1 | -0.26
O=C(Cn1cnc2c(nnn2-c2ccccc2)c1=O)N1CCCc2ccccc21 | 5.32
CCCCOC(=O)Nc1ccc(N2CCOCC2)cc1 | 4.87
Cc1nc(-c2ccc(S(=O)(=O)N3CCCCCC3)cc2)cs1 | 1.28
Cc1ccc(-n2c(SCC(N)=O)nc3c([nH]c4ccccc43)c2=O)cc1 | -0.05
CCOC(=O)N1CCC(NC(=O)c2ccc3snnc3c2)CC1 | 4.29
CN(CC(=O)NC1CCCc2ccccc21)S(=O)(=O)c1ccc2c(c1)c(=O)n(C)c(=O)n2C (stereo not given) | 1.42
COc1ccc(C2C(C(=O)NC(C)C)c3ccccc3C(=O)N2C)cc1OC (stereo not given) | 5.34
CCOC(=O)c1sc(NC(=O)C2CC2)nc1C | -1.46
N#CC1=C(SCC(=O)Nc2ccccc2)NC(=O)CC1c1ccc(O)cc1 (stereo not given) | -0.69
CCCCNc1cc(=O)n(C)c(=O)[nH]1 | 2.98
CC(=O)Oc1ccc(N2C(=O)C3C(C2=O)C2(C)C=CC3(C)O2)cc1 (stereo not given) | 0.09
O=C(O)CCCC(=O)Nc1ccc(Cl)c(Cl)c1 | 1.64
CC1=C(C(=O)OC(C)C)C(c2ccc(Br)s2)NC(=O)N1C (stereo not given) | 2.29
CCOC(=O)N1CCN(C(=O)c2ccc3c(c2)N(CC)CCS3)CC1 | -1.13
